Reference: PubChem BioAssay AID485358 (National Center for Advancing Translational Sciences (NCATS), 2010)
Values joined by “and” are separate entries in the source; they are usually repeats but may differ in a detail not shown here. Equal entries are not always repeated. The campaign covered roughly 340,000 compounds. About 1,800 (0.53%) were called active. The sample as a whole holds a higher share of actives than the screen did. Unmarked numbers belong to inactive results.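 Rule for the calls: active = activation over 3 SD above normal in the single-dose calcium agonist read (cut at about 30% in these data); inactive = the rest.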

target: D(2) dopamine receptor (Homo sapiens) (UniProt P14416); experiment: HTS Assay for Allosteric Agonists of the Human D2 Dopamine Receptor: Primary Screen for Agonists; details: HEK293 T-REx D2 cells, calcium flux agonist mode; at 2 µM; stronger effect = higher value; note: 0% is about no effect
Sequence (P14416 whole entry, looked up): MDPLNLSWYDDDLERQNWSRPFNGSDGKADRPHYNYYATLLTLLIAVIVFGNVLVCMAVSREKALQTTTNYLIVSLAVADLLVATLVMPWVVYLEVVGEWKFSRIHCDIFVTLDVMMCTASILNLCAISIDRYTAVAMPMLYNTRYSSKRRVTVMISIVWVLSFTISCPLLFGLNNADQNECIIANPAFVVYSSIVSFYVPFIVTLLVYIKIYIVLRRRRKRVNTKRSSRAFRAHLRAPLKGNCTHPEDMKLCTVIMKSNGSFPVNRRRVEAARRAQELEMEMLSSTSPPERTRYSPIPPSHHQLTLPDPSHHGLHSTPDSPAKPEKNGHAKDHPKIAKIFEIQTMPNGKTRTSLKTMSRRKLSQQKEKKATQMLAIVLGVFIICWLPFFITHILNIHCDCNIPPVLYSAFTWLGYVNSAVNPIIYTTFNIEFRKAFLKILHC
Procedure, shortened: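 Tetracycline-induced HEK293 Trex cells with D2 receptor force-coupled to calcium signaling, plated overnight at 30 C and loaded with no-wash calcium dye. Calcium flux read kinetically for 180 s after compound addition; responses flag agonists.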

| Structure (SMILES) | activation |
| --- | --- |
| CCCCCc1c(C)nc(N2CCN(Cc3ccc4c(c3)OCO4)CC2)[nH]c1=O | 0.0879% |
| CCOc1ccc(CNC(=O)c2ccc(CS(=O)c3ccccc3)o2)cc1 (centres undefined) | -0.363% |
| Cc1ccccc1OCC(=O)Nc1c(C(=O)Nc2ccccc2F)oc2ccccc12 | -0.888% |
| CC(C)CCN1CCN(C/C=C/c2ccco2)CC1CCO (centres undefined) | -3.43% |
| Cc1c(CN2CC[C@@H](N3CCN(c4ccccn4)CC3)[C@H](O)C2)[nH]c2ccc(F)cc12 | 76.9% (active) |
| OC(COc1ccc2c(c1)CCC2)CN1CCN(c2cccc(Cl)c2)CC1 (centres undefined) | 55.1% (active) |
| O=C(Cn1cc(SCc2ccccc2)c2ccccc21)N1CCCCC1 | 0.397% |
| CCS(=O)(=O)N1CCC(N2CCN(c3ccccc3)CC2)CC1 | 68% (active) |
| Cc1ccc(CN2CCN(/N=C/c3cccnc3)CC2)c(C)c1 | -0.239% |
| O=C(CC(c1ccccc1)c1ccccc1)NCC(O)c1ccc([N+](=O)[O-])cc1 (centres undefined) | -0.594% |
| COCCNC(=O)c1ccc2c(c1)N=C(C)c1cc(C)ccc1S2 | 0.312% |
| Cc1cc(F)ccc1NC1(c2ccccc2)C(=O)c2ccccc2C1=O | -1.91% |
| COc1ccc(S(=O)(=O)NCC(c2ccc(N(C)C)cc2)N2CCCC2)cc1 (centres undefined) | -2.12% |
| Cc1n[nH]c(C)c1S(=O)(=O)N1CCCC(C(=O)Nc2ccc(Br)cc2)C1 (centres undefined) | 0.576% and 0.392% |
| COc1cccc(CNC(=O)C2CCCN(c3ncnc4c3nc3n4CCCCC3)C2)c1 (centres undefined) | -0.0991% |
| CCN1CCN(c2ncnc3c2cnn3-c2ccc(C)c(C)c2)CC1 | 0.887% |
| CCOC(=O)c1cccc(NC(=O)C2CCN(c3ncnc4c3nc3n4CCCCC3)CC2)c1 | -0.296% |
| CCOc1cc2[nH]c(=S)n(CCCN3CCCC3=O)c(=O)c2cc1OCC | -1.56% |
| CC(C(=O)N(C)CC(=O)Nc1ccccc1C(F)(F)F)N1C(=O)c2ccccc2C1=O (centres undefined) | -0.167% |
| COc1cccc(NC(=O)c2ccc3nc(CCc4ccccc4)oc3c2)c1 | 0.0569% |
| COC(c1ccccc1)c1nnc(CCC(=O)N2CCN(CCOc3ccccc3)CC2)o1 (centres undefined) | 47% (active) |
| CCOC(=O)N1CCN(Cc2nc3cc(NC(C)=O)ccc3n2C)CC1 | 0.585% |
| O=C(COc1coc(CN2CCN(c3ccccc3)CC2)cc1=O)Nc1ccccc1F | 45.8% (active) |
| O=C(c1c(Cl)cccc1Cl)N1CCN(c2cccc3[nH]ccc23)CC1 | 41.5% (active) |
